A selection: hits, their analogues and other compounds. The true share with any hit is near 2.6%.
Cruzain Triton: cruzain (T. cruzi) inhibition with detergent. P25779. purified cruzain, Z-FR-AMC fluorescence, 0.01% Triton. Potency, µM, usual class: inhibitors. 0.43% of 200,000 active. AID 1478; note: nearly all actives have a fitted effect of over 40% in size
Target sequence (P25779 123-467 limits assumed): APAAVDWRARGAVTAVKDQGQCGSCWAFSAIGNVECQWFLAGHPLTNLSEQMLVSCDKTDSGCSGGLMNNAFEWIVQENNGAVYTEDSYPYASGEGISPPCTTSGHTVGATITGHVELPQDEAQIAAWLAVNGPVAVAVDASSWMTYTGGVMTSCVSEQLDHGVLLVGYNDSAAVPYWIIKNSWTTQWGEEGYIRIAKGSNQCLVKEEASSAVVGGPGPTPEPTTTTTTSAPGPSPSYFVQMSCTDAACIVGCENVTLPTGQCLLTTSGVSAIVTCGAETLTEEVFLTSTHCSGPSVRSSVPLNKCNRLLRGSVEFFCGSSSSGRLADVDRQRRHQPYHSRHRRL
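Read-out: AMC fluorescence (360 nm excitation, 450 nm emission), four reads over 2 min, first-to-third difference used. Conditions: cruzain 1.5 nM, Z-FR-AMC 2 uM, pH 5.5 acetate, 5 mM DTT, 0.01% Triton X-100.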
Cruzain noTriton: inhibitors of Trypanosoma cruzi cruzain without detergent; Potency, µM, hits mostly inhibitors; 2.3% of 200,000 active; purified cruzain, Z-FR-AMC fluorescence, no detergent; P25779; note: nearly all actives have a fitted effect of over 40% in size
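Detergent-free condition (0.00005% Triton X-100) in acetate buffer pH 5.5 with DTT. 1.5 nM enzyme and compound were pre-mixed 15 min, then 2 uM Z-FR-AMC substrate added; reaction progress from fluorescence change between first and third reads (60 s).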
Each line names hits and unclear results; the compound was inactive in the other large screens. Calls come from the whole dose curve; as a rule, active = well fitted curve in the direction sought with a large enough effect; inconclusive = small, poorly fitted or top-dose-only effect, or another doubt; inactive = no such curve, though single readings can be large; an effect the other way counts as inactive or inconclusive.

O=C1S/C(=C/c2ccccc2)C(=O)N1CC(O)Cn1c2ccccc2c2ccccc21 (configuration not stated)	none
Cc1ccccc1OCc1nnc(SCC(=O)Nc2ccc3c(c2)OCO3)n1C	none
Cc1ccc(S(=O)(=O)NC(=O)Nc2ncn[nH]2)cc1	none
Cc1nn2c(C)c(C(=O)NCc3ccc(OC(C)C)cc3)cnc2c1-c1ccc(F)cc1	none
CCCCNC(=O)CCCCCn1c(=O)[nH]c2ccccc2c1=O	none
Cc1ccc(CNC(=O)c2cc3c(=O)n4cccc(C)c4nc3n(CC3CCCO3)c2=N)cc1 (configuration not stated)	Cruzain noTriton inconclusive
COCCn1ccc2c(OCC(=O)Nc3ccccc3F)cccc2c1=O	none
CC(C)CCNC(=O)c1ccc2c(c1)N(Cc1cccc(Cl)c1)C(=O)c1ccccc1S2	Cruzain noTriton inconclusive
CCNc1cc(N2CCN(S(=O)(=O)c3ccc4c(c3)CCCC4)CC2)ccc1[N+](=O)[O-]	Cruzain noTriton 5µM
O=[N+]([O-])c1cc2c(cc1/C=N/Nc1nc(N3CCCC3)nc(N3CCCC3)n1)OCO2	none
CN(C)c1cccc(C(=O)OC(C(=O)Nc2ccc([N+](=O)[O-])cc2Br)c2ccccc2)c1 (configuration not stated)	Cruzain noTriton 15.8µM
Cc1cc(C)cc(-n2c(SCC(=O)NCc3ccc(F)cc3)nc3c([nH]c4ccccc43)c2=O)c1	none
CN1CCN(NC(=O)CN2C(=O)/C(=C/c3ccccc3F)SC2=S)CC1	none
COc1cc(NC(=O)CC(C)S(=O)(=O)c2cc3c4c(c2)CCN4C(=O)CC3)cc(OC)c1 (configuration not stated)	none
Nc1nc2sc3c(c2c(=O)s1)CCCC3	none
Cc1ccc(-n2nc(C(=O)Nc3ccc(Cl)cn3)c3c4ccccc4n(C)c3c2=O)cc1	none
CC1CCN(c2nn3c(=O)c(C(=O)NC(C)C)cnc3s2)CC1	none
CCCCOc1ccc(/C=C/C(=O)Nc2ccc([N+](=O)[O-])cc2C)cc1	Cruzain noTriton 25µM
Cc1ccccc1OCCn1cc(/C=C(\C#N)C(=O)NCc2ccco2)c2ccccc21	none
CCN(c1ccccc1)c1cc(C)nc2nc(C)nn12	none
COc1ccc2[nH]c(=O)c(CN(Cc3cccs3)S(=O)(=O)c3cccc4nsnc34)cc2c1	Cruzain noTriton 32µM
Cc1ccc(Cn2cc(CCC(=O)NCC(C)c3ccccc3)c3ccccc32)cc1 (configuration not stated)	none
O=S(=O)(c1ccccc1)c1nc(-c2ccco2)oc1NCc1ccco1	none
O=C(COC(=O)CNC(=O)c1cccc(F)c1)NCCC1=CCCCC1	Cruzain Triton 16µM, Cruzain noTriton 13µM
CSCCC(NC(=O)OC(C)(C)C)C(=O)NC(CC(C)C)C(N)=O (configuration not stated)	none
O=C(O)c1cccc(CSc2nc(-c3ccc(Cl)cc3)cc(C(F)(F)F)n2)c1	Cruzain Triton 28µM
CCc1nnc2c(N3CCN(c4cccc(C)c4)C(C)C3)nc3ccccc3n12 (configuration not stated)	Cruzain noTriton inconclusive
O=C(CN1C(=O)C2C3CCC(C3)C2C1=O)OCC(=O)c1cccc([N+](=O)[O-])c1 (configuration not stated)	none
CC1Cc2nc(SCC(=O)Nc3ccc4c(c3)OCO4)n(Cc3ccccc3)c(=O)c2S1 (configuration not stated)	Cruzain noTriton 32µM
Cc1n[nH]c(=S)n1/N=C/c1ccc(OCc2ccc(Cl)cc2Cl)cc1	none
O=C(Nc1ccc(C(=O)OCc2cc(=O)n3c4c(sc3n2)CCCC4)cc1)c1ccc(Cl)cc1	none
COc1ccccc1CNC(=O)c1cc2c(s1)-c1ccc(Cl)cc1SC2	none
Nc1c2c(nc3sc4c(c13)CCCC4)CCCCCC2	Cruzain noTriton 25µM
CCOc1ccccc1/C=N/NC(=O)Cc1csc(Nc2cccc(C(F)(F)F)c2)n1	Cruzain noTriton 10µM
Cc1ccc(S(=O)(=O)OC2CCN(C)CC2)cc1	none
C(=C\c1ccccc1)/C=N/Nc1nc2ccccc2s1	Cruzain noTriton inconclusive
COc1ccc(C(=O)COC(=O)c2cc(-c3cccs3)nc3ccccc23)cc1	Cruzain noTriton 20µM
Cn1c(=O)c2cc(S(=O)(=O)Nc3ccc4c(c3)OCO4)ccc2n(C)c1=O	none
COc1ccccc1N=Cc1nc(-c2ccccc2)oc1OC(C)=O	Cruzain Triton 25.1µM, Cruzain noTriton 20µM
Cc1ccccc1OCC(=O)N/N=C/c1cc2ccccc2nc1Cl	none
NCCC[C@@H](CC(=O)N[C@@H]1CCCC[C@H]1C(=O)N[C@H](CC(=O)N[C@@H](CCC(=O)O)CC(=O)O)Cc1ccccc1)NC(=O)C[C@H](Cc1c[nH]c2ccccc12)NC(=O)[C@@H]1CCCC[C@H]1N	none
C=C(C)C1CC=C(C)C(OC(C)=O)C1 (configuration not stated)	none
Nc1c(C(=O)c2ccccc2)sc(Nc2ccccc2)c1S(=O)(=O)c1ccccc1	Cruzain noTriton 7.94µM
CCC(C(=O)Nc1ccc(C(=O)OC)cc1)n1nc(-c2ccc(C)c(C)c2)ccc1=O (configuration not stated)	none
